Results filed as inconclusive are left out. Activity calls are given as the source filed them. Calls come from the whole dose curve; as a rule, active = well fitted curve in the direction sought with a large enough effect; inconclusive = small, poorly fitted or top-dose-only effect, or another doubt; inactive = no such curve, though single readings can be large; an effect the other way counts as inactive or inconclusive.
Assays:
[1] = biological target: ATP-dependent 6-phosphofructokinase (Trypanosoma brucei brucei) (UniProt O15648); assay: qHTS Assay to Find Inhibitors of T. brucei phosphofructokinase: hit validation (AID 492961);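 note: luminescence reports ADP formed as PFK phosphorylates fructose-6-phosphate with ATP; % is set by controls: 0 for no effect and ±100 for the full control effect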; settings: T. brucei PFK, ADP-Glo luminescence; series mostly up to 51.4 µM
Sequence of ATP-dependent 6-phosphofructokinase (Trypanosoma brucei brucei) (O15648 whole entry, looked up): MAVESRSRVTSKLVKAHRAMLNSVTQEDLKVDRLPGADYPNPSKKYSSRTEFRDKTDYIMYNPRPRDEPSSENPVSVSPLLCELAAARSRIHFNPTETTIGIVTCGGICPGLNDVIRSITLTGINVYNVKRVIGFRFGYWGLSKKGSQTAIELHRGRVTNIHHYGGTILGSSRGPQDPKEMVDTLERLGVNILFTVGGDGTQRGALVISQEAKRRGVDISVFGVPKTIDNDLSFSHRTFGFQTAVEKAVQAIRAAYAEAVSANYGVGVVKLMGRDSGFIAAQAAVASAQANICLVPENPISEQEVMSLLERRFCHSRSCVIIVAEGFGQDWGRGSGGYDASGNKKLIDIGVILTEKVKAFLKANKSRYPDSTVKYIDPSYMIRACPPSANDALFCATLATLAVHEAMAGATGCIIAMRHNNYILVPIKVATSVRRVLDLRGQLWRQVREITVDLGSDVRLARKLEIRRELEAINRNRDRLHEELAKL
How it was run: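 PFK 1.25 nM, F6P 0.5 mM, ATP 0.1 mM, MgCl2 5 mM, 0.1 M TEA pH 8.0, Tween20 0.01%, BSA 0.1%; 45 min RT. ADP-Glo two-step detection, luminescence. qHTS titration; curve fitting with curve-class categorization.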

[2] = qHTS profiling for inhibitors of Plasmodium falciparum proliferation (AID 504749); note: potency is the fitted concentration of half-maximal effect;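 for activity, negative = inhibition: 0% = DMSO vehicle and full inhibition = artemisinin control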; for all read-outs here: nearly all actives have a fitted effect of over 60% in size; settings: P. falciparum in erythrocytes, SYBR Green DNA, 72 h; for activity, negative = inhibition: at 28.7 µM (top of the series)
How it was run: (§1)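 Fluorescence of SYBR Green-bound parasite DNA, read at 485/535 nm, served as the growth measure. Infected erythrocytes were cultured with compound 72 h; artemisinin (0.29 uM) and DMSO wells defined the normalization range.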

3D7 = assay: as above; settings: P. falciparum in erythrocytes, SYBR Green DNA, 72 h; series mostly up to 28.7 µM
How it was run: as §1

CP191 = assay: as above; settings: P. falciparum in erythrocytes, SYBR Green DNA, 72 h; series mostly up to 28.7 µM
How it was run: as §1

CP192 = assay: as above; settings: P. falciparum in erythrocytes, SYBR Green DNA, 72 h; series mostly up to 28.7 µM
How it was run: as §1

CP237 = assay: as above; settings: P. falciparum in erythrocytes, SYBR Green DNA, 72 h; series mostly up to 28.7 µM
How it was run: as §1

CP262 = assay: as above; settings: P. falciparum in erythrocytes, SYBR Green DNA, 72 h; series mostly up to 28.7 µM
How it was run: as §1

CP268 = assay: as above; settings: P. falciparum in erythrocytes, SYBR Green DNA, 72 h; series mostly up to 28.7 µM
How it was run: as §1

Dd2 = assay: as above; settings: P. falciparum in erythrocytes, SYBR Green DNA, 72 h; series mostly up to 28.7 µM
How it was run: as §1

ECU = assay: as above; settings: P. falciparum in erythrocytes, SYBR Green DNA, 72 h; series mostly up to 28.7 µM
How it was run: as §1

GB4 = assay: as above; settings: P. falciparum in erythrocytes, SYBR Green DNA, 72 h; series mostly up to 28.7 µM
How it was run: as §1

HB3 = assay: as above; settings: P. falciparum in erythrocytes, SYBR Green DNA, 72 h; series mostly up to 28.7 µM
How it was run: as §1

PC49 = assay: as above; settings: P. falciparum in erythrocytes, SYBR Green DNA, 72 h; series mostly up to 28.7 µM
How it was run: as §1

TAB113 = assay: as above; settings: P. falciparum in erythrocytes, SYBR Green DNA, 72 h; series mostly up to 28.7 µM
How it was run: as §1

W2 = assay: as above; settings: P. falciparum in erythrocytes, SYBR Green DNA, 72 h; series mostly up to 28.7 µM
How it was run: as §1

[3] = biological target: Tyrosyl-DNA phosphodiesterase 1 (Homo sapiens) (UniProt Q9NUW8); assay: Confirmation Assay for Inhibitors of Tyrosyl-DNA Phosphodiesterase (TDP1) (AID 489007); settings: recombinant human TDP1 enzymatic activity, dose-response; note: potency is the fitted concentration of half-maximal effect; nearly all actives have a fitted effect of over 40% in size
Sequence of Tyrosyl-DNA phosphodiesterase 1 (Homo sapiens) (Q9NUW8 whole entry, looked up): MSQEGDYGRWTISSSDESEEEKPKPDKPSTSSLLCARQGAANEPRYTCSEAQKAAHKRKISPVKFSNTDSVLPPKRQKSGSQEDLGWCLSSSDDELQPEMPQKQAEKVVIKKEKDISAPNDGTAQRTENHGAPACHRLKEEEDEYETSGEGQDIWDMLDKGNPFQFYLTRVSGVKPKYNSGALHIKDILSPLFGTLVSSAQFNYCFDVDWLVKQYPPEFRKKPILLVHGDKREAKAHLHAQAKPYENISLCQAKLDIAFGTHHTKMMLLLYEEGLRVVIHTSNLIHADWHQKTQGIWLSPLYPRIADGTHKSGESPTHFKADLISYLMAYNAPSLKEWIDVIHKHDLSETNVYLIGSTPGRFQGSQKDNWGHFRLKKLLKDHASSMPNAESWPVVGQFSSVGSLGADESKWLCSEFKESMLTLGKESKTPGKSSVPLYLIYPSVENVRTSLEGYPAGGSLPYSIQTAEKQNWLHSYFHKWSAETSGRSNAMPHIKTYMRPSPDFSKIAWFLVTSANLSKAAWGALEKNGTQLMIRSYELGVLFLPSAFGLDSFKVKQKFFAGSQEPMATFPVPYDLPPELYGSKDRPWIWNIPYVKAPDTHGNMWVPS
How it was run: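 AlphaScreen read-out: streptavidin donor and anti-FITC acceptor beads (10 ug/ml) bind intact substrate, so Tdp1 removal of tyrosine-FITC lowers signal. Enzyme 1 nM, substrate 15 nM, 5 min reaction at room temperature after 15 min compound preincubation.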

CC(c1ncncc1F)[C@](O)(Cn1cncn1)c1ccc(F)cc1F (stereo partly drawn)
inactive: Potency [1] | activity, negative = inhibition ([2]; parasite line A) 7.39% | activity, negative = inhibition ([2]; parasite line B) -17.3% | Potency (3D7) | Potency (CP191) | Potency (CP192) | Potency (CP237) | Potency (CP262) | Potency (CP268) | Potency (Dd2) | Potency (ECU) | Potency (GB4) | Potency (HB3) | Potency (PC49) | Potency (TAB113) | Potency (W2)

Clc1ccc(N2N=C(c3cccs3)CC2c2ccco2)cc1 (stereo not drawn)
active: Potency [3] 11.2 µM

O=C(O)/C=C/c1ccc([N+](=O)[O-])o1
active: Potency [3] 50.1 µM

CCCn1c(SCC(=O)NC(=O)NCc2ccco2)n[nH]c1=O
active: Potency [3] 25.1 µM

CC1=N/C(=C/c2ccco2)C(=O)O1
active: Potency [3] 3.55 µM

CCN(CC)C(=O)CC(c1ccc(OC)cc1)c1c(OC)cc(OC)c2c(-c3ccccc3)cc(=O)oc12 (stereo not drawn)
active: Potency [3] 2.24 µM

CS(=O)(=O)C1=NSC2=NC(=O)/C(=C\c3cccn3-c3ccc(Cl)cc3)C(=N)N21
active: Potency [3] 5.01 µM

Cc1ccc(C(=O)O)cc1-n1c(C)cc(C=O)c1C
active: Potency [3] 15.8 µM

O=C(O)c1cccc(-n2cccc2/C=C2/NC(=O)N(Cc3ccccc3F)C2=O)c1
active: Potency [3] 8.91 µM

O=C(O)c1ccc(/C=C/c2nc3sc4c(c3c(=O)[nH]2)CCC4)cc1
active: Potency [3] 112 µM

CC(=O)OCC1=C(C(=O)O)N2C(=O)C(NC(=O)CSc3ccncc3)[C@@H]2SC1 (stereo partly drawn)
active: Potency [3] 14.1 µM

O=c1c2nc(Br)n([C@@H]3O[C@@H]4CO[P@@](O)(=S)O[C@H]4[C@H]3O)c2nc2[nH]c(-c3ccccc3)cn12
active: Potency [3] 12.6 µM

COc1ccc(S(=O)(=O)N2Cc3ccccc3CC2C(=O)O)cc1 (stereo not drawn)
active: Potency [3] 12.6 µM

CC(=O)NC[C@@H]1CN(c2ccc(N3CCOCC3)c(F)c2)C(=O)O1
inactive: Potency [1] | activity, negative = inhibition ([2]; parasite line A) -12.2% | activity, negative = inhibition ([2]; parasite line B) -9.57% | Potency (3D7) | Potency (CP191) | Potency (CP192) | Potency (CP237) | Potency (CP262) | Potency (CP268) | Potency (Dd2) | Potency (ECU) | Potency (GB4) | Potency (HB3) | Potency (PC49) | Potency (TAB113) | Potency (W2)

CC12C=CC(=O)C=C1[C@@H](F)CC1C2C(O)CC2(C)C1CC[C@]2(O)C(=O)CO (stereo partly drawn)
inactive: Potency [1] | activity, negative = inhibition ([2]; parasite line A) 4.43% | activity, negative = inhibition ([2]; parasite line B) 5.63% | Potency (3D7) | Potency (CP191) | Potency (CP192) | Potency (CP237) | Potency (CP262) | Potency (CP268) | Potency (Dd2) | Potency (ECU) | Potency (GB4) | Potency (HB3) | Potency (PC49) | Potency (TAB113) | Potency (W2)

Cc1c(-c2ccc(Cl)cc2)oc(=O)c2c(N)n(-c3ccccc3)nc12
active: Potency [3] 25.1 µM

Cc1ccc(S(=O)(=O)N(CC(=O)O)Cc2ccco2)cc1
active: Potency [3] 20 µM

Cc1nn(-c2ccccc2)c(C)c1S(=O)(=O)O
active: Potency [3] 25.1 µM

CCc1nnc(NC(=O)c2sc3nc4c(cc3c2N)CCCCCC4)s1
active: Potency [3] 112 µM

O=C(O)Cc1ccc(NC(=O)C2CC=CCC2C(=O)O)cc1 (stereo not drawn)
active: Potency [3] 14.1 µM

O=C(O)c1ccc(-c2ccc(/C=C3\NC(=O)N(Cc4ccc(Cl)cc4)C3=O)o2)cc1Cl
active: Potency [3] 3.55 µM

O=C(CSc1nnc(SCc2ccc(Cl)cc2)s1)N/N=C/c1c[nH]c2ccccc12
active: Potency [3] 5.01 µM

C[C@@H]1C(SC2Cn3cnc[n+]3C2)=C(C(=O)[O-])N2C(=O)[C@H]([C@@H](C)O)[C@@H]12 (stereo partly drawn)
inactive: Potency [1] | activity, negative = inhibition ([2]; parasite line A) 6.33% | activity, negative = inhibition ([2]; parasite line B) 11.1% | Potency (3D7) | Potency (CP191) | Potency (CP192) | Potency (CP237) | Potency (CP262) | Potency (CP268) | Potency (Dd2) | Potency (ECU) | Potency (GB4) | Potency (HB3) | Potency (PC49) | Potency (TAB113) | Potency (W2)

CCOC(=O)c1sc2nc3c(SCCC(=O)O)cc(C(=O)c4cc(OC)ccc4O)cn3c(=O)c2c1C
active: Potency [3] 2.82 µM

O=C(COc1ccc2oc(-c3ccccc3)cc(=O)c2c1)NCc1ccco1
active: Potency [3] 44.7 µM

O=C(NC1CC1)c1cc(-c2ccco2)nc2ccccc12
active: Potency [3] 3.55 µM

OC[C@@H]1O[C@](CO)(O[C@H]2O[C@H](CO)[C@@H](O)[C@H](O)[C@H]2O)[C@H](O)[C@H]1O
inactive: Potency [1] | activity, negative = inhibition ([2]; parasite line A) -1.62% | activity, negative = inhibition ([2]; parasite line B) 7.05% | Potency (3D7) | Potency (CP191) | Potency (CP192) | Potency (CP237) | Potency (CP262) | Potency (CP268) | Potency (Dd2) | Potency (ECU) | Potency (GB4) | Potency (HB3) | Potency (PC49) | Potency (TAB113) | Potency (W2)

CC(=O)NC1[C@H](O)C[C@@](O)(C(=O)O)O[C@H]1[C@H](O)[C@H](O)CO (stereo partly drawn)
inactive: Potency [1] | activity, negative = inhibition ([2]; parasite line A) 5.53% | activity, negative = inhibition ([2]; parasite line B) -8.73% | Potency (3D7) | Potency (CP191) | Potency (CP192) | Potency (CP237) | Potency (CP262) | Potency (CP268) | Potency (Dd2) | Potency (ECU) | Potency (GB4) | Potency (HB3) | Potency (PC49) | Potency (TAB113) | Potency (W2)

Cc1ccc(NC(=O)c2noc3c2CCC3)cc1C
active: Potency [3] 12.6 µM

COc1ccc(-c2nc3c(c(SCC(=O)Nc4ccc(C(=O)O)cc4)n2)Cc2ccccc2O3)cc1
active: Potency [3] 1.62 µM

CC(=O)NC1=NC(=O)/C(=C/c2cc(C)n(-c3cccc(C(=O)O)c3)c2C)S1
active: Potency [3] 2 µM

Cc1ccnc(NS(=O)(=O)c2ccc(NC(=O)C3C4C=CC(C4)C3C(=O)O)cc2)n1 (stereo not drawn)
active: Potency [3] 35.5 µM

CO[C@H]1OC2O[C@@]3(C)CC[C@H]4[C@H](C)CC[C@@H]([C@H]1C)[C@@]24OO3 (stereo partly drawn)
active: Potency ([2]; parasite line A) 0.0251 µM | Potency ([2]; parasite line B) 0.0158 µM | Potency (3D7) 0.0141 µM | Potency (CP191) 0.0112 µM | Potency (CP192) 0.0379 µM | Potency (CP237) 0.0158 µM | Potency (CP262) 0.0338 µM | Potency (CP268) 0.0213 µM | Potency (Dd2) 0.0071 µM | Potency (ECU) 0.0158 µM | Potency (GB4) 0.0135 µM | Potency (HB3) 0.0079 µM | Potency (PC49) 0.0251 µM | Potency (TAB113) 0.0112 µM | Potency (W2) 0.006 µM
inactive: Potency [1]

Cc1ccc(NC(=O)CN2C(=O)N/C(=C/c3cccn3-c3ccc(C(=O)O)cc3)C2=O)cc1
active: Potency [3] 0.282 µM

CC(=O)NC1[C@H]([C@H](O)[C@H](O)CO)OC(C(=O)O)=C[C@H]1N=C(N)N (stereo partly drawn)
inactive: Potency [1] | activity, negative = inhibition ([2]; parasite line A) 4.99% | activity, negative = inhibition ([2]; parasite line B) 6.49% | Potency (3D7) | Potency (CP191) | Potency (CP192) | Potency (CP237) | Potency (CP262) | Potency (CP268) | Potency (Dd2) | Potency (ECU) | Potency (GB4) | Potency (HB3) | Potency (PC49) | Potency (TAB113) | Potency (W2)

COc1cccc2c1C(=O)c1c(O)c3c(c(O)c1C2=O)C[C@@](O)(C(=O)CO)C[C@@H]3OC1CC(N)C(O)C(C)O1 (stereo partly drawn)
active: Potency ([2]; parasite line A) 2 µM | Potency ([2]; parasite line B) 3.16 µM | Potency (3D7) 1 µM | Potency (CP191) 2.24 µM | Potency (CP192) 1.9 µM | Potency (CP237) 0.891 µM | Potency (CP262) 2.39 µM | Potency (CP268) 3.79 µM | Potency (Dd2) 1.26 µM | Potency (ECU) 3.16 µM | Potency (GB4) 1.69 µM | Potency (HB3) 2 µM | Potency (PC49) 5.62 µM | Potency (TAB113) 2.51 µM | Potency (W2) 0.675 µM
inactive: Potency [1]

OCC1O[C@H](O[C@H]2C(O)C(O)C(O)O[C@@H]2CO)C(O)C(O)C1O (stereo partly drawn)
inactive: Potency [1] | activity, negative = inhibition ([2]; parasite line A) 7.88% | activity, negative = inhibition ([2]; parasite line B) 6.42% | Potency (3D7) | Potency (CP191) | Potency (CP192) | Potency (CP237) | Potency (CP262) | Potency (CP268) | Potency (Dd2) | Potency (ECU) | Potency (GB4) | Potency (HB3) | Potency (PC49) | Potency (TAB113) | Potency (W2)

Cc1cn([C@H]2CC(F)[C@@H](CO)O2)c(=O)[nH]c1=O (stereo partly drawn)
inactive: Potency [1] | activity, negative = inhibition ([2]; parasite line A) 6.21% | activity, negative = inhibition ([2]; parasite line B) 4.03% | Potency (3D7) | Potency (CP191) | Potency (CP192) | Potency (CP237) | Potency (CP262) | Potency (CP268) | Potency (Dd2) | Potency (ECU) | Potency (GB4) | Potency (HB3) | Potency (PC49) | Potency (TAB113) | Potency (W2)

— PubChem BioAssay (NCATS)
